In the antibiotic and cytotoxicity screens of Wong et al. (2023) one finds cytotoxicity call data, which are given here for 40 molecules.

In all, about 39,000 compounds went through this assay and about 3,300 (8.5%) were called active. The entries come from a sample that favours actives as a whole.

This experiment concerns HepG2. Description: cytotoxicity call (relative viability < 0.9). To be noted: 10 µM.
For `CN1CCN(C(=O)C[C@@H]2CC[C@@H]3[C@H](COc4ccc(NC(=O)C5CCOCC5)cc4C(=O)N3C)O2)CC1`, the cytotoxicity call was “inactive”.

As for `C[C@H]1CN([C@@H](C)CO)C(=O)c2cc(NC(=O)NC3CCCCC3)ccc2O[C@H]1CN(C)C(=O)Nc1ccc(C(F)(F)F)cc1`, the cytotoxicity call was “inactive”. With `COc1ccc(S(=O)(=O)N(C)C[C@@H]2OCCCC[C@H](C)Oc3ccc(NC(=O)CCC(F)(F)F)cc3C(=O)N([C@@H](C)CO)C[C@H]2C)cc1` the entry was “inactive”; with `CN1CCN(C(=O)C[C@@H]2C=C[C@@H](NC(=O)Nc3ccccc3F)[C@H](CO)O2)CC1`, “inactive”. For the molecule `Cc1noc(C)c1S(=O)(=O)Nc1ccc2c(c1)C(=O)N([C@H](C)CO)C[C@H](C)[C@@H](CN(C)C(=O)Nc1cccc3ccccc13)OCCCC[C@@H](C)O2`, the cytotoxicity call is “inactive”. For `COc1ccc(NC(=O)N(C)C[C@@H]2Oc3ccc(NC(=O)Cn4cnnn4)cc3C(=O)N([C@@H](C)CO)C[C@@H]2C)cc1`, the cytotoxicity call is “inactive”. Regarding `C[C@@H]1CN([C@H](C)CO)C(=O)c2cc(NS(=O)(=O)c3cccs3)ccc2O[C@@H](C)CCCCO[C@H]1CN(C)Cc1ccccc1`, the cytotoxicity call was “inactive”. With `Cc1noc(C)c1NC(=O)Nc1ccc2c(c1)CC(=O)N([C@H](C)CO)C[C@H](C)[C@H](CN(C)S(=O)(=O)c1cn(C)cn1)O2` the entry was “inactive”; with `COc1ccc(NC(=O)N(C)C[C@H]2Oc3cc(C#CCN(C)C)ccc3S(=O)(=O)N([C@@H](C)CO)C[C@@H]2C)cc1`, “inactive”; with `COCC#Cc1ccc2c(c1)O[C@@H](CN(C)S(=O)(=O)c1ccc(OC)cc1)[C@H](C)CN([C@H](C)CO)S2(=O)=O`, “inactive”. Turning to `C=CCC[C@H](Cc1ccc(F)cc1)C(=O)O[C@H](CNC(=O)[C@@H](CC=C)CC(=O)N[C@@H](CO)Cc1ccccc1)c1ccccc1`, the cytotoxicity call was “inactive”. With `C[C@H]1CN([C@@H](C)CO)C(=O)c2cccc(NC(=O)C3CCCCC3)c2O[C@@H]1CN(C)Cc1ccc(Oc2ccccc2)cc1` the entry was “inactive”. With `COc1ccc(CN(C)C[C@@H]2OCCCC[C@@H](C)Oc3ccc(NC(=O)Nc4c(C)noc4C)cc3C(=O)N([C@@H](C)CO)C[C@@H]2C)cc1` the entry was “inactive”; with `CC(C)NC(=O)Nc1ccc2c(c1)C(=O)N([C@H](C)CO)C[C@@H](C)[C@H](CN(C)C(=O)Nc1ccc(C(F)(F)F)cc1)OCCCC[C@@H](C)O2`, “inactive”; with `C[C@H](CO)N1C[C@H](C)[C@@H](CN(C)Cc2ccccc2)Oc2ccc(NC(=O)CCCCCC(=O)Nc3ccccc3N)cc2C1=O`, “inactive”. Regarding `C[C@H]1CCCCO[C@H](CN(C)CC2CCCCC2)[C@@H](C)CN([C@@H](C)CO)C(=O)c2cc(NC(=O)Nc3cccc4ccccc34)ccc2O1`, the cytotoxicity call is “active”. With `O=C(Cc1ccc(-c2ccccc2)cc1)Nc1c(C(=O)Nc2ccc3c(c2)OCCO3)oc2ccccc12` the entry was “inactive”. With `COCC(=O)Nc1ccc2c(c1)OC[C@H](C)N(C(=O)Cc1cccnc1)C[C@@H](C)[C@H](OC)CN(C)C2=O` the entry was “inactive”. With `CC(C)NC(=O)N[C@H]1C=C[C@H](CC(=O)NCCCN(C)C)O[C@H]1CO` the entry was “inactive”; with `C[C@@H]1CCCCO[C@@H](CN(C)CC2CC2)[C@@H](C)CN([C@H](C)CO)C(=O)c2cc(NC(=O)CCC(F)(F)F)ccc2O1`, “inactive”; with `C[C@@H]1CN([C@H](C)CO)C(=O)c2cc(NS(=O)(=O)c3cn(C)cn3)ccc2O[C@@H]1CN(C)C(=O)Nc1ccc(F)cc1`, “inactive”.

Consider `C[C@H](CO)N1C[C@H](C)[C@@H](CN(C)S(=O)(=O)c2ccc(F)cc2)OCCCC[C@H](C)Oc2ccc(NS(=O)(=O)c3ccc(Cl)cc3)cc2C1=O`, for which the cytotoxicity call is “inactive”. Take `CCC(=O)N1CCN(c2ccc(-n3c(=O)ccc4cnc5ccc(-c6cnc7ccccc7c6)cc5c43)cc2C(F)(F)F)CC1`: the cytotoxicity call is “active”. With `Oc1c(Br)cc(Br)c2cccnc12` the entry was “active”; with `C[C@H]1CN([C@@H](C)CO)C(=O)c2cc(NC(=O)Nc3ccccc3)ccc2O[C@H]1CN(C)Cc1ccc(C(F)(F)F)cc1`, “inactive”; with `O=C(C[C@H]1CC[C@@H]2[C@H](COC[C@H](O)CN2C(=O)C2CC2)O1)NCc1ccncc1`, “inactive”. With `COc1ccc(NC(=O)O[C@H]2[C@H](OC(=O)Nc3ccccc3-c3ccccc3)[C@H](OC(=O)Nc3ccccc3-c3ccccc3)[C@@H](OC)O[C@@H]2COC(=O)NCCCCCC(=O)NO)cc1` the entry was “inactive”. With `O=C(O)c1cc(=O)c2ccccc2o1` the entry was “inactive”.

Consider `O=c1[nH]c(=O)n([C@@H]2C[C@@H](O)[C@@H](CO)O2)cc1F`, for which the cytotoxicity call was “inactive”.

Turning to `Cc1noc(C)c1NC(=O)N(C)C[C@H]1Oc2ccc(NC(=O)Cn3cnnn3)cc2C(=O)N([C@@H](C)CO)C[C@@H]1C`, the cytotoxicity call is “inactive”. With `Cc1ccc(S(=O)(=O)Nc2ccc3c(c2)C(=O)N([C@H](C)CO)C[C@H](C)[C@H](CN(C)S(=O)(=O)c2ccc(Cl)cc2)OCCCC[C@H](C)O3)cc1` the entry was “inactive”. With `O=C(CCCCCCC(=O)Nc1ccc([C@H]2O[C@@H](CSc3ccccc3)C[C@H](c3ccccc3)O2)cc1)NO` the entry was “inactive”; with `CCCNC(=O)N1C[C@]2(CCN(CC2)S(=O)(=O)c2cccc(c2)OC)c2c(n(c3cc(ccc23)OC)C)[C@H]1CO`, “inactive”. With `Cc1ccc(S(=O)(=O)N(C)C[C@@H]2OCCCC[C@@H](C)Oc3ccc(NC(=O)NC4CCCCC4)cc3C(=O)N([C@@H](C)CO)C[C@@H]2C)cc1` the entry was “inactive”; with `C[C@@H]1CCCCO[C@H](CN(C)S(=O)(=O)c2ccccc2)[C@H](C)CN([C@@H](C)CO)C(=O)c2cc(NC(=O)Nc3ccccc3)ccc2O1`, “inactive”.

Consider `C[C@@H]1CN([C@H](C)CO)C(=O)c2cccc(NC(=O)c3ccncc3)c2O[C@@H]1CN(C)S(=O)(=O)c1ccccc1`, for which the cytotoxicity call is “inactive”. With `C[C@@H]1CN([C@@H](C)CO)C(=O)c2cccc(NS(=O)(=O)c3ccc(Cl)cc3)c2O[C@H]1CN(C)Cc1ccc(C(=O)Nc2ccccc2N)cc1` the entry was “inactive”; with `O=C(CCc1cn(CC(=O)N2CCC3(CC2)C(=O)NCN3c2ccccc2)nn1)NO`, “active”; with `C[C@@H]1CCCCO[C@H](CN(C)C(=O)Nc2ccc(C(F)(F)F)cc2)[C@@H](C)CN([C@@H](C)CO)C(=O)c2cc(NS(=O)(=O)c3cccs3)ccc2O1`, “active”.

Regarding `C[C@H](CO)N1C[C@H](C)[C@H](CN(C)S(=O)(=O)c2ccc(F)cc2)Oc2cc(C#Cc3ccc(F)cc3)ccc2S1(=O)=O`, the cytotoxicity call is “inactive”.
